This is an account of results in PubChem BioAssay.

In assay [1] the test system is PRMT1 (protein arginine N-methyltransferase 1). Briefly: small molecules binding arginine methyltransferase PRMT1 – biochemical, small-molecule microarray, 635 nm fluorescence, primary screen (AID 1088).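 Note: binding of Prmt1 protein to compounds spotted on small-molecule microarray slides.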 The note with it: higher = more signal.
Assay [2] can be described thus: growth effects on S. cerevisiae YJM789 – YJM789 clinical isolate, OD600, 24 h, basal, primary screen (AID 1089).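 Note: growth of clinical yeast isolate S. cerevisiae YJM 789 seeded 1000 cells per well; test concentration not given here.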 The following applies: higher = more signal, called active from +8 up or from −8 down.
A short description of assay [3]: S. pombe growth modifiers, basal conditions – strain 972, OD600, 24 h, no modulator, primary screen (AID 1090).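 Note: basal condition with compound alone and no growth modifier present; test concentration not given here.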 The note with it: S. pombe 972 growth, higher = more signal, called active from +8 up or from −8 down.
Assay [4] in a line: budding yeast growth modifiers under rapamycin – strain BY4716, OD600, 96 h, primary screen (AID 1091). Note: test concentration not given here. The note with it: S. cerevisiae BY4716 + rapamycin, higher = more signal, called active from +8 up or from −8 down.
In assay [5] the target is Torsin-1A-interacting protein 2 (Homo sapiens) (UniProt Q8NFQ8). Briefly: small molecules binding lysate-expressed LULL1 – cell lysate, human LULL1 lysate, 635/667 nm fluorescence, primary screen (AID 1092).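 Note: probe is lysate of COS7 cells overexpressing human LULL1; score merges per-feature 667 nm fluorescence with signal-to-noise.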 The following applies: small-molecule microarray, hLULL1 lysate binding, 635 nm fluorescence; higher = more signal.
Chain of Torsin-1A-interacting protein 2 (Homo sapiens) (Q8NFQ8 whole entry, looked up): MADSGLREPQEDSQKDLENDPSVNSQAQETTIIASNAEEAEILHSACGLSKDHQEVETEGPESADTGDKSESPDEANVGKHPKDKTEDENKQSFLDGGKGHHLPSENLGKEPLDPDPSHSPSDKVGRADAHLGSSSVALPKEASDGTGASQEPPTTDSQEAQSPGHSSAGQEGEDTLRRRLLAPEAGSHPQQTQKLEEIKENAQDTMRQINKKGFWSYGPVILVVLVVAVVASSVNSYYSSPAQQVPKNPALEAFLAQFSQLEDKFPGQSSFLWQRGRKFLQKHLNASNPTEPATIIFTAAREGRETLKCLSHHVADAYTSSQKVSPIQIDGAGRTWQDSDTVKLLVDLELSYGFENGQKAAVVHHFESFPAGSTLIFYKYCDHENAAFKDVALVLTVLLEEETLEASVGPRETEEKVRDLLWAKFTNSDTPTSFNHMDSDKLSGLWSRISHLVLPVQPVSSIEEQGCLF
A short description of assay [6]: optical density change of DRC41 E. coli – strain DRC41, OD650, 24 h, E. coli filamentation project, primary screen (AID 1093).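 Note: MC1000 strain lacking acrAB efflux and sulA so SOS filamentation is blocked; test concentration not given here.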 The following applies: E. coli DRC41 growth, higher = more signal, called active from +8 up or from −8 down.
A short description of assay [7]: probe aLefty2 binding to arrayed compounds – biochemical, biotinylated probe, 635/667 nm fluorescence, primary screen (AID 1094).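 Note: score merges spot fluorescence near 667 nm with spot signal-to-noise ratio.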 The following applies: small-molecule microarray, higher = more signal.
In assay [8] the test system is Noggin (protein binding on small-molecule microarray). Briefly: small molecules binding Noggin protein – biochemical, 635/667 nm fluorescence, primary screen (AID 1095).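 Note: score merges 667 nm feature fluorescence with signal to noise over triplicate slides.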 The following applies: 635 nm fluorescence, higher = more signal.
In assay [9] the target is Neurogenic locus notch homolog protein 3 (Homo sapiens) (UniProt Q9UM47). Briefly: small molecules binding NOTCH3 protein – biochemical, 635/667 nm fluorescence, primary screen (AID 1096). The following applies: small-molecule microarray, 635 nm fluorescence, higher = more signal.
Chain of Neurogenic locus notch homolog protein 3 (Homo sapiens) (Q9UM47 whole entry, looked up): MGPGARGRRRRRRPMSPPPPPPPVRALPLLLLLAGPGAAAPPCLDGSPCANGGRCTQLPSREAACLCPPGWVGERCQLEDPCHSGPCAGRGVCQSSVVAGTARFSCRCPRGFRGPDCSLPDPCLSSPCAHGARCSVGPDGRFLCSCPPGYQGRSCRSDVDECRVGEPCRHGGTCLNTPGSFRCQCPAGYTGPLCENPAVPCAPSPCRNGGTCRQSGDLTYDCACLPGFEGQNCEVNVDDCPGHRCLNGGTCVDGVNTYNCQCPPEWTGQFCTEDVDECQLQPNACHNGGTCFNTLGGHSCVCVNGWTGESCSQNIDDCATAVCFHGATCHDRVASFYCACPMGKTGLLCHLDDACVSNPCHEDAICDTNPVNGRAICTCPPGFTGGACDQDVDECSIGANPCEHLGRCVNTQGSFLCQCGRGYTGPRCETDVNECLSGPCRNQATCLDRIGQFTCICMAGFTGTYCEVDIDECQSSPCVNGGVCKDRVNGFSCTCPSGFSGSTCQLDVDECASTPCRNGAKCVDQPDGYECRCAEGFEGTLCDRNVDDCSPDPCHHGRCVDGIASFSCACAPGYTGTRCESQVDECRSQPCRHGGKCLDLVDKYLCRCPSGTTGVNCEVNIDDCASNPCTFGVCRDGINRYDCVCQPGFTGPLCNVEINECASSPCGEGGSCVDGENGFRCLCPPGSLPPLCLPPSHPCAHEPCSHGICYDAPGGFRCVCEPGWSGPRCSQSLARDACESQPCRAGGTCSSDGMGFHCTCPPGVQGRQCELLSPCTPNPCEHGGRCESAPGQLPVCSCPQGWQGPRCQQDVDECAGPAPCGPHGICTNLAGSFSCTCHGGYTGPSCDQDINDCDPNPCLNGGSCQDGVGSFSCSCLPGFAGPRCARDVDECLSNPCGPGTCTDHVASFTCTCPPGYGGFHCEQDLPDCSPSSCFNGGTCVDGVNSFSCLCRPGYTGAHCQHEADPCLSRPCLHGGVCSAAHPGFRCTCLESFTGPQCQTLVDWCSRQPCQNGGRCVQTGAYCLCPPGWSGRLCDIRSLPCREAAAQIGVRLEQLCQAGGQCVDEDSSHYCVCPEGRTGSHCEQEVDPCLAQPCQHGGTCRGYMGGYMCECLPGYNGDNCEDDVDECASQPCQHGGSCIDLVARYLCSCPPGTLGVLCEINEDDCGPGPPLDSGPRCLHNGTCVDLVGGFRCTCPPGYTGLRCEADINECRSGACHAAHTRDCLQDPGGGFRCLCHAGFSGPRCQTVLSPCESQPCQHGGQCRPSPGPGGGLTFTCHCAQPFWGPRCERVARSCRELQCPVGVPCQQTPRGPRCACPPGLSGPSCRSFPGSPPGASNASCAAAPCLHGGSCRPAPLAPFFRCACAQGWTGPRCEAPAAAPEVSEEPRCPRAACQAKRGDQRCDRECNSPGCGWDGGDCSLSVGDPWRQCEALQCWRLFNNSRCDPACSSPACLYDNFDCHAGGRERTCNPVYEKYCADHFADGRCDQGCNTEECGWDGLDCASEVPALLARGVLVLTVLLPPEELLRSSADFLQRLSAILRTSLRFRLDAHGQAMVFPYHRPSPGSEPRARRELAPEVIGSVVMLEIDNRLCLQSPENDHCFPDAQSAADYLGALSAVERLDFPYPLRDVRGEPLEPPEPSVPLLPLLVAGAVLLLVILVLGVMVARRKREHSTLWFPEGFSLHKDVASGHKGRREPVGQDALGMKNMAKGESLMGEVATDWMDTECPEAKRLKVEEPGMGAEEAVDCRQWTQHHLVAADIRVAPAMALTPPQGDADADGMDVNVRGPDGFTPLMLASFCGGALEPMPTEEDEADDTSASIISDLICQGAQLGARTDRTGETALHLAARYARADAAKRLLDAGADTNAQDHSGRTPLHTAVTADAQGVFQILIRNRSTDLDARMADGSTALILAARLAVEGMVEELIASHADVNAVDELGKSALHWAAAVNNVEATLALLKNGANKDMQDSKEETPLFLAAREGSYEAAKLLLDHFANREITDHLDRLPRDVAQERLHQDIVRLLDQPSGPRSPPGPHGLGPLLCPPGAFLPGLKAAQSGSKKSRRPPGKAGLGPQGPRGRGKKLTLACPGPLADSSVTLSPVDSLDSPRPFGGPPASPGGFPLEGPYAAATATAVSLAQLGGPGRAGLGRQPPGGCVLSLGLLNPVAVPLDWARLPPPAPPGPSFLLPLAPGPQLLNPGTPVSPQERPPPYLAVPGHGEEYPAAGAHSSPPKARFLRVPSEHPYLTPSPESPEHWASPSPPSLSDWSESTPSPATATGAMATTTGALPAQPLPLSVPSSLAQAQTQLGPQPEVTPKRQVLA
The nature of assay [10]: probe aEGFR binding to arrayed compounds – biochemical, biotinylated probe, 635/667 nm fluorescence, primary screen (AID 1097).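 Note: probe is a biotinylated anti-EGFR antibody binding compounds printed on slides; score combines fluorescence near 667 nm and signal to noise of each spot.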 The following applies: small-molecule microarray, higher = more signal.
Assay [11] relates to Plasmodium falciparum Sir2 (PF13_0152, Sir2A). Briefly: Plasmodium falciparum Sir2A binding compounds – biochemical, small-molecule microarray, 635 nm fluorescence, primary screen (AID 1098).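 Note: score merges spot fluorescence intensity with its signal-to-noise ratio.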 The following applies: fluorescence 635 nm, higher = more signal.
Assay [12] in a line: probe aDKK1 binding to arrayed compounds – biochemical, biotinylated probe, 635/667 nm fluorescence, primary screen (AID 1099).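 Note: score merges 667nm spot fluorescence with signal to noise across triplicate slides; reference of the scale not given here.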 The note with it: small-molecule microarray, higher = more signal.
A short description of assay [13]: probe aCHRDL2 binding to arrayed compounds – biochemical, biotinylated probe, 635/667 nm fluorescence, primary screen (AID 1100). The following applies: small-molecule microarray, higher = more signal.
Assay [14] can be described thus: change in splice reporter luminescence, either direction, cell-based, HEK293, spliceosome inhibition project, primary screen (AID 1101).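 Note: HEK293 cells carrying a splicing-competent luciferase reporter gene; test concentration not given here.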 The following applies: HEK293 splicing luciferase reporter, 24 h, higher = more signal, called active from +8 up or from −8 down. On the technique in general: In a reporter assay the amount or activity of a reporter protein is the signal.

Assay [15] deals with Fibroblast growth factor 10 (Homo sapiens) (UniProt O15520). Briefly: compounds binding fibroblast growth factor 10 – biochemical, small-molecule microarray, 635 nm fluorescence, primary screen (AID 1102). The following applies: FGF10 binding, fluorescence 635 nm, higher = more signal.
Chain of Fibroblast growth factor 10 (Homo sapiens) (O15520 whole entry, looked up): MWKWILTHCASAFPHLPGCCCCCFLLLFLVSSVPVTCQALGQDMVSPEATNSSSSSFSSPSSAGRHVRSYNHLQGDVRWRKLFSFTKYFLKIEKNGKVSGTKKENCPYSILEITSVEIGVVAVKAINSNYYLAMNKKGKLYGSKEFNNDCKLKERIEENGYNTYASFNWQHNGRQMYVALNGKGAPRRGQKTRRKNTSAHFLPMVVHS
Assay [16] deals with glycogen synthase kinase-3 (GSK3A per assay name; protocol says GSK3B). Briefly: compounds binding glycogen synthase kinase-3 – biochemical, small-molecule microarray, 635 nm fluorescence, GSK3A, primary screen (AID 1103). Note: the record names both GSK3A and GSK3B. The following applies: fluorescence 635 nm, higher = more signal.
The target in assay [17] is Epidermal growth factor receptor (Homo sapiens) (UniProt P00533). Briefly: compounds binding epidermal growth factor receptor – biochemical, small-molecule microarray, 635 nm fluorescence, primary screen (AID 1104).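 Note: score merges 667 nm emission intensity with spot signal to noise over triplicate slides.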 The following applies: EGFR binding, higher = more signal.
Chain of Epidermal growth factor receptor (Homo sapiens) (P00533 whole entry, looked up): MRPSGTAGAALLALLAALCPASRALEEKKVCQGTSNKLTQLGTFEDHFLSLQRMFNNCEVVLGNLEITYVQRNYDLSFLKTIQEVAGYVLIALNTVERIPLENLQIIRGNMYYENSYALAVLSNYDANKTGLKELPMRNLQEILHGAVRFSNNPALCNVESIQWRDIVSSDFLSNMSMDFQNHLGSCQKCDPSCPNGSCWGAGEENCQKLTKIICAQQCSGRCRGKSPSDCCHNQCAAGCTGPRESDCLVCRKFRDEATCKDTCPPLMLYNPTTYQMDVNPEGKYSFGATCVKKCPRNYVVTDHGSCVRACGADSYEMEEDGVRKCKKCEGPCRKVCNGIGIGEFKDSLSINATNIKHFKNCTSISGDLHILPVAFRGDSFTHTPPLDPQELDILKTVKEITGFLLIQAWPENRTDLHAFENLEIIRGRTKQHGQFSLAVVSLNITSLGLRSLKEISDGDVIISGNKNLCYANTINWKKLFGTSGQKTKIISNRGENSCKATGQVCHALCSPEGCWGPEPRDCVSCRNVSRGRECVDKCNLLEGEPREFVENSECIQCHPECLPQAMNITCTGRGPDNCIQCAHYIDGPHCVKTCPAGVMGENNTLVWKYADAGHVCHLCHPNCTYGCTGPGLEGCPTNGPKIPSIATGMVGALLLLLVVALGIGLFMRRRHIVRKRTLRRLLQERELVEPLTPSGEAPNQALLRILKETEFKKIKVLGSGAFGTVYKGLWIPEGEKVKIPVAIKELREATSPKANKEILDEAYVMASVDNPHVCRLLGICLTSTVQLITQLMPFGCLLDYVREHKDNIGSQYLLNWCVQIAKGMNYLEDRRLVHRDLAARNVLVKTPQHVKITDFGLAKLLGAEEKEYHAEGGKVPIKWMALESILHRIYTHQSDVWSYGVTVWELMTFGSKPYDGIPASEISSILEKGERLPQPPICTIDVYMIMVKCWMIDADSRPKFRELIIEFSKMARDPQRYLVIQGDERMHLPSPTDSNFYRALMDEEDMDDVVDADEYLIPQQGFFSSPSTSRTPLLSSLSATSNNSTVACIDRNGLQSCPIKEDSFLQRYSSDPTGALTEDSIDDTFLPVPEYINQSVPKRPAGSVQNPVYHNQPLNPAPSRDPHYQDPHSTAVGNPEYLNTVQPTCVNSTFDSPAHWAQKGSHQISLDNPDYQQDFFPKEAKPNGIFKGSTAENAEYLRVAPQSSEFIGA
Assay [18] addresses Follistatin-related protein 3 (Homo sapiens) (UniProt O95633). Briefly: compounds binding follistatin-related protein 3 – biochemical, small-molecule microarray, 635 nm fluorescence, primary screen (AID 1105).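 Note: score merges emission near 667 nm and signal to noise per printed spot across three slides.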 The note with it: FSTL3 binding, higher = more signal.
Assay [19] concerns the target Dickkopf-related protein 1 (Homo sapiens) (UniProt O94907). Briefly: small molecules binding DKK1 protein – biochemical, small-molecule microarray, 635 nm fluorescence scan, primary screen (AID 1106).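 Note: score merges emission near 667 nm with signal to noise over three replicate slides.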 The note with it: higher = more signal.
In assay [20] the test system is Inhibin beta A chain (activin A). Briefly: small molecules binding activin A – biochemical, small-molecule microarray, 635 nm fluorescence scan, primary screen (AID 1107).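 Note: mouse activin A protein probed at 4.33 µg/mL on printed slides; score merges bound-protein fluorescence near 667 nm with spot signal-to-noise.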 The note with it: INHBA, higher = more signal.

The source made the active and inactive calls.

Chain of Dickkopf-related protein 1 (Homo sapiens) (O94907 whole entry, looked up): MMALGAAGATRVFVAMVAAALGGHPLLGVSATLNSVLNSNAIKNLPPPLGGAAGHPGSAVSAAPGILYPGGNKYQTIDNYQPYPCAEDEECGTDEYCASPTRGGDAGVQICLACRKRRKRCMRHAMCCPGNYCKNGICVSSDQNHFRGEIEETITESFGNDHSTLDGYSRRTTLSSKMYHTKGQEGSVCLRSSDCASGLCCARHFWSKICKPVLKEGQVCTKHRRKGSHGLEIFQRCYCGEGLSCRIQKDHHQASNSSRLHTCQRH
Chain of Follistatin-related protein 3 (Homo sapiens) (O95633 whole entry, looked up): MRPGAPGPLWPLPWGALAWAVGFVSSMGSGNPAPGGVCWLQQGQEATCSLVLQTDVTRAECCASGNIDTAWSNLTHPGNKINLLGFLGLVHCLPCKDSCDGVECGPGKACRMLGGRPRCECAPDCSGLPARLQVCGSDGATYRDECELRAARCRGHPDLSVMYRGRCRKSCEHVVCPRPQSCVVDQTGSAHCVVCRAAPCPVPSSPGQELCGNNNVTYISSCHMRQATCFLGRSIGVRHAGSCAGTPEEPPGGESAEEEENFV

As to `CC(CCN1CCCc2nc(C)c(C)cc21)=NO[C@H](C)c1cn([C@H](CO)Cc2ccccc2)nn1`, the composite z-score in assay [1] is 1.56; in assay [5], 0.894; in assay [7] it was -0.0441; in assay [8] it was 0.633; in assay [9] it was 1.01; in assay [10], 0.0386. The composite z-score was 0.721 in assay [11]; -0.319 in assay [12]; -0.395 in assay [13]; 0.59 in [15]; 0.605 in [16]; 0.596 in assay [17]. The values for the composite z-score in assay [18], in assay [19] and in [20] were 0.761, 0.935 and 1.11, respectively. In addition, the z-score in assay [2] was 1.09 (inactive); in assay [3], 0.374 (inactive); in assay [4], 0.399 (inactive); in assay [6], -0.748 (inactive); in assay [14], 0.407 (inactive).
As for `CC(=O)OC[C@H]1O[C@H](CCON=C(C)CCN2CCCc3nc(C)c(C)cc32)C=C[C@@H]1OC(C)=O`, the composite z-score in assay [1] amounted to 1.54; in assay [5], 1.31; in [7], 0.118; in assay [8] it was 0.754; in [9], 1.04; in [10] it was 0.577. Also, the composite z-score in [11] is 0.773; in assay [12], -0.108; in assay [13], -0.408; in assay [15] it was 0.932; in assay [16], 1.24; in [17], 0.986. The composite z-score in assay [18] is 1.16; in assay [19] it was 0.735; in assay [20], 0.965. Also, the z-score in assay [2] is 0.569 (inactive); in assay [3], 0.339 (inactive); in assay [4], 0.61 (inactive); in assay [6], 1.08 (inactive); in assay [14], 1.06 (inactive).
In the case of `CN1CCc2nc(-c3ccccc3)c(-c3ccccc3)cc2C1`, the composite z-score in assay [1] is -0.288; in [5], -0.0501; in assay [7] it was 0.361; in assay [8] it was 0.405; in assay [9] it was 0.157; in assay [10] it was -0.0382. Also, the composite z-score was -0.0565 in assay [11]; -0.284 in [12]; -0.225 in [13]; 0.486 in assay [15]; 0.256 in assay [16]; 0.134 in assay [17]. Besides, the composite z-score was 0.359 in assay [18], 0.503 in assay [19] and 0.334 in assay [20]. Also, the z-score was 0.0301 (inactive) in assay [2]; 0.173 (inactive) in assay [3]; -1.35 (inactive) in assay [4]; 0.697 (inactive) in assay [6]; 0.0199 (inactive) in assay [14].
In the case of `COC(=O)CC=C[C@@H](C)[C@@H](C=NOC(C)CN1CCCc2nc(C)c(C)cc21)NS(=O)(=O)c1ccc(C)cc1` (stereo not given in full), the composite z-score was 1.3 in assay [1]; 1.05 in assay [5]; 0.156 in assay [7]; 0.629 in assay [8]; 0.812 in [9]; -0.0158 in assay [10]. The composite z-score was 0.268 in [11]; 0.219 in assay [12]; -0.296 in [13]; 0.65 in assay [15]; 0.793 in [16]; 0.568 in [17]. Moreover, the figures for the composite z-score in assay [18], in [19] and in assay [20] were 1.01, 0.829 and 0.932, respectively. Further, the z-score in assay [2] is 0.207 (inactive); in [3], 0.12 (inactive); in assay [4] it was -0.0152 (inactive); in [6], 0.644 (inactive); in assay [14] it was 0.218 (inactive).
As to `CC(=O)OC[C@H]1O[C@H](CC=NOC(C)CN2CCCc3nc(C)c(C)cc32)C=C[C@@H]1OC(C)=O` (stereo not given in full), the composite z-score in assay [1] was 1.19; in [5] it was 0.771; in assay [7] it was 0.0961; in [8], 0.977; in [9] it was 1.04; in [10], 0.0473. For the same compound, the composite z-score was 0.104 in assay [11]; -0.104 in assay [12]; -0.457 in [13]; 0.708 in assay [15]; 0.961 in assay [16]; 0.383 in assay [17]. The composite z-score in assay [18] came to 0.834; in assay [19], 0.578; in [20] it was 0.8. Moreover, the z-score is 0.489 (inactive) in assay [2]; 0.483 (inactive) in [3]; -0.344 (inactive) in assay [4]; 1.14 (inactive) in [6]; 0.184 (inactive) in assay [14].
